Bioassay records deposited in PubChem by National Center for Advancing Translational Sciences (NCATS).
12-LOX inh = blocks human arachidonate 12S-lipoxygenase; P18054; purified 12hLO, xylenol orange hydroperoxide absorbance; Potency, µM (titrated, usually from 108 µM), hits mostly inhibitors; actives 1.1% (n = 580,000)
Target sequence (P18054 whole entry, looked up): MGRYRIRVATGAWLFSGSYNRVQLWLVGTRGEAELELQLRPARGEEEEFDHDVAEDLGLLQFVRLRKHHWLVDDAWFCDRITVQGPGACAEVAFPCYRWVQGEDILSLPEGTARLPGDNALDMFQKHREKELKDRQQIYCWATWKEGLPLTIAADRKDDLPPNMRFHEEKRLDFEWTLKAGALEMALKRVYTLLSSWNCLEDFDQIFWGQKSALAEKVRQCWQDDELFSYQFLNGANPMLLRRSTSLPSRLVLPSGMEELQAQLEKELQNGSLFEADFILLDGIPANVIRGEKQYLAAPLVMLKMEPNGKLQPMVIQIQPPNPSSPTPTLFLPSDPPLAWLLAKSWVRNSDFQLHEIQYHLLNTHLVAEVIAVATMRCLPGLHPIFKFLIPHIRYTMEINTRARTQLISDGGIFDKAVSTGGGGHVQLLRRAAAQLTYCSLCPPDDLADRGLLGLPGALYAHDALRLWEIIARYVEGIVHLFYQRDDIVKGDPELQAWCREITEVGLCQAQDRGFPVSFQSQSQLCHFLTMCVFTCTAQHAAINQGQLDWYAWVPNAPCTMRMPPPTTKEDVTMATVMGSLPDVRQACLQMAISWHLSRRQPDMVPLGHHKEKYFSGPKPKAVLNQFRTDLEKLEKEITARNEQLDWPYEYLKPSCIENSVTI
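Hydroperoxide product was detected by ferrous iron/xylenol orange as the 573 to 405 nm absorbance ratio. Arachidonic acid at 40 uM (final) was turned over for 30 min at room temperature by 150 nM human 12hLO, pH 7.0 Hepes buffer, after 15 min compound preincubation.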
DT40 TDP1 no CPT = qHTS for Inhibitors of human tyrosyl-DNA phosphodiesterase 1 (TDP1): qHTS in cells in absence of CPT. DT40 Tdp1-/- hTDP1 cells, no CPT, ATP luminescence, 48 h. Potency, µM (series often up to 46.2 µM), actives largely listed as inhibitors. actives 15% (n = 420,000); note: nearly all actives have a fitted effect of over 55% in size
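Growth kinetics read by CellTiter-Glo luminescence after ≥48 hr at 37 °C. Cells: DT40 Tdp1-/- stably carrying human TDP1, 400 per well, compound exposure in the absence of CPT (DMSO vehicle).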
Gal4-VP16 FLuc = Gal4-VP16 reporter inhibition counter-screen; actives 3.5% (n = 310,000); Potency, µM (doses to about 53.6 µM), most hits filed as inhibitors; Drosophila S2 Gal4-VP16 UAS-luciferase, luminescence, 20 h; AID 2546;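 note: Gal4-VP16 expression switched on by copper sulfate through the metallothionein promoter; nearly all actives have a fitted effect of over 50% in size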
TDP1 cell CPT = DT40-hTDP1 cell growth loss with CPT. Potency, µM (series often up to 46.2 µM), hits mostly inhibitors. actives 12% (n = 420,000). AID 686979. chicken DT40 Tdp1-/-;hTDP1 cells + 20 nM CPT, ATP luminescence, 48 h; note: nearly all actives have a fitted effect of over 55% in size
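Cell growth measured by CellTiter-Glo luminescence after a minimum 48 h, 37 C compound exposure with 20 nM CPT in Tdp1-knockout DT40 cells stably expressing hTDP1, seeded 400/well; qHTS titration format.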
ELG1 repair inh = ELG1-dependent DNA repair inhibition | HEK293T ELG1-luciferase reporter, luminescence, 16 h; DNA damage induced by 5-fluorouridine | Potency, µM (highest dose often 46.1 µM), hits mostly inhibitors | actives 2.3% (n = 330,000); note: nearly all actives have a fitted effect of over 55% in size
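Overnight (16 hr) co-exposure of 2,000 cells/well to 5-fluorouridine and compound at 37 °C preceded detection. Luciferase was quantified via ONE-Glo luminescence; loss of signal denotes inhibition.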
RORg inh = inhibitors of mouse ROR gamma transcriptional activity; Potency, µM (series often up to 53.6 µM), hits mostly inhibitors; P51450; actives 5.4% (n = 310,000); Drosophila S2 Gal4-RORgamma UAS-luciferase reporter, 20 h; note: nearly all actives have a fitted effect of over 60% in size
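Luciferase reporter read in Schneider cells carrying Gal4-RORγ (mouse) and UAS-Photinus luciferase; cells given compound 1 h before 700 uM copper sulfate induction, then incubated 20 h at ambient temperature.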
Of the large screens only hits and unclear results are named; the others gave an inactive call. Sampled rows, rich in hits. Any-hit rate of the full collection: about 15%. Calls come from the whole dose curve; as a rule, active = well fitted curve in the direction sought with a large enough effect; inconclusive = small, poorly fitted or top-dose-only effect, or another doubt; inactive = no such curve, though single readings can be large; an effect the other way counts as inactive or inconclusive.

Fc1ccc(C(c2nnc(-c3ccccc3)o2)N2CCN(c3ccccc3)CC2)c(Cl)c1 (configuration not stated)	DT40 TDP1 no CPT 20.6µM, TDP1 cell CPT inconclusive (no result: Gal4-VP16 FLuc, ELG1 repair inh, RORg inh)
O=C(N/N=C/c1cc([N+](=O)[O-])ccc1O)c1ccc(COc2ccc3c(c2)CCC3)o1	12-LOX inh inconclusive, DT40 TDP1 no CPT 3.3µM, Gal4-VP16 FLuc 1.4µM, TDP1 cell CPT 2.6µM, ELG1 repair inh 6.5µM, RORg inh 2.2µM
CCNc1ncc2nc(-c3ccc(OC)cc3)c(=O)n(C)c2n1	12-LOX inh inconclusive, TDP1 cell CPT inconclusive (no result: ELG1 repair inh)
COc1cccc(CNC(=O)c2cccc(NC(=O)c3nsc4ccccc34)c2)c1	DT40 TDP1 no CPT 21µM, TDP1 cell CPT inconclusive (no result: Gal4-VP16 FLuc, ELG1 repair inh, RORg inh)
CC(C)(C)OC(=O)N1CCC(NC(=O)c2[nH]cnc2C(=O)Nc2ccccc2F)CC1	DT40 TDP1 no CPT inconclusive, TDP1 cell CPT inconclusive (no result: Gal4-VP16 FLuc, ELG1 repair inh, RORg inh)
COc1ccc(-c2noc(N3CCC(C(=O)NC(C)c4ccccc4)CC3)n2)cc1 (configuration not stated)	DT40 TDP1 no CPT 26µM, TDP1 cell CPT inconclusive, ELG1 repair inh 13µM
COc1cccc(CC(=O)N2CCC(Cn3c(C)cnc3C3CCC3)CC2)c1	none (no result: DT40 TDP1 no CPT, Gal4-VP16 FLuc, TDP1 cell CPT, ELG1 repair inh, RORg inh)
CC(c1ccccc1)N(C)S(=O)(=O)c1cccc2nsnc12 (configuration not stated)	none (no result: DT40 TDP1 no CPT, Gal4-VP16 FLuc, TDP1 cell CPT, ELG1 repair inh, RORg inh)
CCCn1nc(NC(=O)c2cccs2)c2cc3ccc(C)cc3nc21	DT40 TDP1 no CPT inconclusive, TDP1 cell CPT inconclusive
CCOc1ccccc1NC(c1nnc(-c2ccccc2)o1)c1ccc(F)cc1Cl (configuration not stated)	DT40 TDP1 no CPT 20.6µM, TDP1 cell CPT inconclusive (no result: Gal4-VP16 FLuc, ELG1 repair inh, RORg inh)
CC1=NN(C(N)=S)C(=O)C1N=Nc1ccc(Cl)cc1Cl (configuration not stated)	DT40 TDP1 no CPT inconclusive, Gal4-VP16 FLuc 0.63µM, ELG1 repair inh inconclusive, RORg inh 0.45µM
COc1ccc(CCNc2cc(N3CCN(C(=O)c4ccccc4F)CC3)ccc2[N+](=O)[O-])cc1OC	DT40 TDP1 no CPT 5.17µM, Gal4-VP16 FLuc 10µM, TDP1 cell CPT 4.61µM, ELG1 repair inh 4.11µM
CC(CNC(=O)Cn1ncc2c3ccccc3n(Cc3cccc(Cl)c3)c2c1=O)c1ccccc1 (configuration not stated)	12-LOX inh inconclusive, DT40 TDP1 no CPT inconclusive, TDP1 cell CPT 18µM (no result: Gal4-VP16 FLuc, ELG1 repair inh, RORg inh)
COc1ccc(-n2c(=O)c(-c3ccc(Cl)cc3)nc3cnc(N(C)C)nc32)cc1	12-LOX inh 11.2µM (no result: ELG1 repair inh)
O=C(Nc1ccc(Br)cc1)C1CC2CCC1C2 (configuration not stated)	none (no result: DT40 TDP1 no CPT, Gal4-VP16 FLuc, TDP1 cell CPT, ELG1 repair inh, RORg inh)
COc1ccc(-c2csc3ncnc(N4CCN(S(=O)(=O)c5cccc(C(F)(F)F)c5)CC4)c23)cc1	DT40 TDP1 no CPT inconclusive, TDP1 cell CPT inconclusive, ELG1 repair inh inconclusive (no result: Gal4-VP16 FLuc, RORg inh)
CCNC(=S)N(CCc1c(C)[nH]c2ccccc12)Cc1cc(OC)c(OC)c(OC)c1	12-LOX inh inconclusive, DT40 TDP1 no CPT 10µM, Gal4-VP16 FLuc inconclusive, TDP1 cell CPT 16µM
COc1ccc(Cc2c(-c3cccc(Cl)c3)nc3cc(C)c(Br)c(C)n23)c(C)c1	12-LOX inh inconclusive, DT40 TDP1 no CPT inconclusive (no result: Gal4-VP16 FLuc, ELG1 repair inh, RORg inh)
CCOc1ccccc1NC(=O)c1cnc(N2CCOCC2)c2ccccc12	DT40 TDP1 no CPT 18µM, TDP1 cell CPT 21µM (no result: Gal4-VP16 FLuc, ELG1 repair inh, RORg inh)
C/C=C/C=C/C(=O)OCc1nc2c(c(=O)[nH]c(=O)n2CCCC)n1C	none (no result: DT40 TDP1 no CPT, Gal4-VP16 FLuc, TDP1 cell CPT, ELG1 repair inh, RORg inh)
Cc1ccc2[nH]c(=O)c(CN(CC3CCCO3)C(=S)NCc3ccco3)cc2c1 (configuration not stated)	DT40 TDP1 no CPT 21µM, TDP1 cell CPT inconclusive, RORg inh inconclusive
Cc1cc(N2CCCC2=O)cc(C)c1S(=O)(=O)NCCOc1ccccc1	DT40 TDP1 no CPT inconclusive, TDP1 cell CPT 8.2µM, ELG1 repair inh inconclusive
COc1ccccc1CCNCc1ccc(OC)c(OCc2ccccc2)c1	12-LOX inh inconclusive, DT40 TDP1 no CPT 13µM, RORg inh inconclusive
O=C(NCc1ccc2c(c1)OCO2)c1nc(S(=O)(=O)Cc2ccccc2F)ncc1Cl	DT40 TDP1 no CPT 2.06µM, Gal4-VP16 FLuc 3.55µM, TDP1 cell CPT 4.11µM, RORg inh 7.08µM
COc1ccc(-c2coc3cc(OC(C)=O)ccc3c2=S)cc1	12-LOX inh inconclusive, DT40 TDP1 no CPT inconclusive, TDP1 cell CPT 26µM (no result: Gal4-VP16 FLuc, ELG1 repair inh, RORg inh)
Cc1cn([C@@H]2C[C@@H](O)[C@H](CO)O2)c(=O)[nH]c1=O	none (no result: DT40 TDP1 no CPT, Gal4-VP16 FLuc, TDP1 cell CPT, ELG1 repair inh, RORg inh)
O=C(NCc1cccnc1)c1ccc(COc2ccccc2Cl)o1	DT40 TDP1 no CPT 13µM, TDP1 cell CPT inconclusive
O=C1C=CC(n2cc(F)c(=O)[nH]c2=O)O1 (configuration not stated)	DT40 TDP1 no CPT inconclusive, TDP1 cell CPT 18µM (no result: Gal4-VP16 FLuc, ELG1 repair inh, RORg inh)
